The full list was thinned out, with hits kept by preference.
PTAP TSG101 blk – qHTS Assay for Iinhibitors of HIV-1 Budding by Blocking the Interaction of PTAP/TSG101; Tumor susceptibility gene 101 protein (Homo sapiens), Q99816; Fluorescence polarization, FITC-PTAP peptide / Tsg101 binding; Potency, µM (titrated, usually from 115 µM), inactives show at the highest dose activity change, negative = inhibition, usual class: inhibitors; 340,000 tested, under 10 active; AID 493005, 2010; active = well fitted inhibition curve with a large enough effect in the main read-out, with a control signal flat, not every such curve was filed as active; inconclusive = small, poorly fitted or top-dose-only effect, or effect the other way, or a change in a side signal; inactive = no such curve, though single readings can be large or run the other way; also: potency is read from the fitted curve at half-maximal effect; % of control where 0% means no effect
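Steps: Tsg101 binding domain dispensed (10 uM final), compounds pinned in DMSO, FITC-labeled PTAP-motif peptide added (50 nM final); after 20 min binding at room temperature, polarization measured.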
RGS4 inhibitor – Inhibitors of Regulator of G Protein Signaling (RGS) 4: qHTS; Potency, µM (series often up to 114 µM), for inactives: at the highest dose activity change, negative = inhibition, most hits filed as inhibitors; Transcreener GDP fluorescence polarization, RGS4-accelerated GTP hydrolysis; 390,000 tested, 0.039% active; AID 504845, 2011; Regulator of G-protein signaling 4 (Homo sapiens), P49798; also: potency is read from the fitted curve at half-maximal effect; % is scaled to controls: 0 for no effect and ±100 for the full control effect; nearly all actives have a fitted effect of over 75% in size
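MLSMR compounds (23 nl, pin-transferred) preincubated 10 min at room temperature with a 500nM (2x) first reagent, then RGS4 at 900nM (2x) plus Transcreener GDP mix added; fluorescence polarization (620/688 nm) read before and after 90 min at 30 °C.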
MLL CXXC-DNA inh – qHTS Fluorescence Polarization Assay for Inhibitors of MLL CXXC domain - DNA interaction. 290,000 tested, 0.037% active. AID 2662, 2010. Histone-lysine N-methyltransferase 2A (Homo sapiens), Q03164. MLL-CXXC / FITC-HOXA9 DNA fluorescence polarization. Potency, µM (highest dose often 115 µM), inactives show at the top dose activity change, negative = inhibition, hits mostly inhibitors; active = well fitted inhibition curve with a large enough effect in the polarisation, with a control signal flat, not every such curve was filed as active; inconclusive = small, poorly fitted or top-dose-only effect, or effect the other way, or a change in a side signal; inactive = no such curve, though single readings can be large or run the other way; the % refers to the polarisation; also: potency is read from the fitted curve at half-maximal effect
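Steps: dispense CXXC domain solution (7 uM) → pin compounds or unlabeled HOX-A9 DNA control → 5 min ambient → add FLSN-HOX-A9 solution (50 nM) → spin → 30 min ambient → fluorescence polarization. Tris pH 7.5/NaCl/DTT/BSA buffer.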
ERG-DNA inh – qHTS for Small Molecule Inhibitors of the ERG Ets/DNA interaction | 370,000 tested, 0.028% active | AID 624246, 2012 | fluorescence polarization, His-ERG Ets domain / labelled DNA | Potency, µM (doses to about 76.9 µM), for the others: top-dose FP activity, negative = inhibition, hits mostly inhibitors; active = well fitted inhibition curve with a large enough effect in the polarisation, with a control signal flat; inconclusive = small, poorly fitted or top-dose-only effect, or effect the other way, or a change in a side signal; inactive = no such curve, though single readings can be large or run the other way; the % refers to the polarisation;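 also: polarization taken with two DNA probes labelled with fluorescein and Texas red; potency is read from the fitted curve at half-maximal effect; % of control where 0% means no effect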
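His-tagged ERG Ets domain (1 uM in the protein solution; 300mM KCl, 50mM Tris-HCl, 1mM EDTA, 1mM DTT, pH 7.5) received compound, then a probe mix of 5 nM fluorescein-DNA and 100nM Texas-615-DNA. Fluorescence polarization was read for both dyes.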
Menin MLL FP TR – qHTS Assay for Inhibitors Targeting the Menin-MLL Interaction in MLL Related Leukemias: Competition With Texas Red Labeled MLL-derived Mutant Peptide. O00255. Menin + Texas Red MLL mutant peptide, fluorescence polarization. Potency, µM (titrated, usually from 61.6 µM), for inactives: at the highest dose FP activity change, negative = inhibition, usual class: inhibitors. 270,000 tested, 0.23% active. AID 1768, 2009; active = well fitted inhibition curve with a large enough effect in the polarisation, with a control signal flat, not every such curve was filed as active; inconclusive = small, poorly fitted or top-dose-only effect, or effect the other way, or a change in a side signal; inactive = no such curve, though single readings can be large or run the other way; the % refers to the polarisation; also: potency is read from the fitted curve at half-maximal effect; % of control where 0% means no effect
Menin-MLL FL inh – qHTS Assay for Inhibitors Targeting the Menin-MLL Interaction in MLL Related Leukemias: Competition With Fluorescein Labeled MLL-derived Peptide; Fluorescence polarization, fluorescein-MLL peptide displacement from menin; FP activity change, % at 61.4 µM; 290,000 tested, under 10 active; active = well fitted curve in the direction sought with a large enough effect in the polarisation, not every such curve was filed as active; inconclusive = small, poorly fitted or top-dose-only effect, or effect the other way, or a change in a side signal; inactive = no such curve, though single readings can be large or run the other way; the % refers to the polarisation; also: % of control where 0% means no effect
MLL CXXC FP-Fl – qHTS Fluorescence Polarization (FP) Assay for Inhibitors of MLL CXXC domain - DNA interaction: Fluorescein FP; shares compounds with MLL CXXC-DNA inh; MLL CXXC-DNA binding, fluorescein FP; Potency, µM (series often up to 345 µM), for inactives: at the top dose activity change, negative = inhibition, usual class: inhibitors; 200 tested, 70% active; also: potency is read from the fitted curve at half-maximal effect; nearly all actives have a fitted effect of over 80% in size
MLL CXXC TxRed – qHTS Fluorescence Polarization (FP) Assay for Inhibitors of MLL CXXC domain - DNA interaction: Texas Red FP; shares compounds with MLL CXXC-DNA inh; MLL CXXC-DNA binding, Texas Red fluorescence polarization; Potency, µM (doses to about 345 µM), for the others: top-dose activity change, negative = inhibition, most hits filed as inhibitors; 200 tested, 40% active; also: potency is read from the fitted curve at half-maximal effect; % is scaled to controls: 0 for no effect and ±100 for the full control effect; nearly all actives have a fitted effect of over 75% in size
MLL CXXC TRF – qHTS Fluorescence Polarization (FP) Assay for Inhibitors of MLL CXXC domain - DNA interaction: HTRF Assay. shares compounds with MLL CXXC-DNA inh. MLL CXXC-DNA binding, HTRF, biochemical. Potency, µM (top dose mostly 172 µM), for inactives: at the top dose activity change, negative = inhibition, hits mostly inhibitors. 210 tested, 30% active; also: % is scaled to controls: 0 for no effect and ±100 for the full control effect; nearly all actives have a fitted effect of over 80% in size
Numbers without * were called inactive; [ ] = remark or other dose. Unless noted, calls follow the shape of the dose curve; as a rule, active = well fitted inhibition curve with a large enough effect; inconclusive = small, poorly fitted or top-dose-only effect; inactive = no such curve, though single readings can be large or run the other way.

`COc1ccc(C2NC(c3ccc4c(c3)OCO4)=CC(c3ccccc3O)N2)cc1OC` (stereo not given) gave RGS4 inhibitor -24%.
Cc1ccc(C2OC34CCCCCC3C(C#N)(C(=N)O4)C2(C#N)C#N)cc1 (stereo not given) was read as PTAP TSG101 blk -1%, RGS4 inhibitor -25%, MLL CXXC-DNA inh 7.9µM*, ERG-DNA inh -11%, Menin MLL FP TR -9%, Menin-MLL FL inh -4, MLL CXXC FP-Fl 12%, MLL CXXC TxRed inconclusive and MLL CXXC TRF 34%.
Screening COC(=O)c1oc2ccc(Br)cc2c1NC(=O)CN1CCN(C)CC1 returned PTAP TSG101 blk -14%, RGS4 inhibitor 12% and ERG-DNA inh 0%.
`COC(=O)[C@@]1(Cc2ccccc2-c2ccco2)C=C[C@H](C)[C@@H](c2ccccc2)N1C(=O)C(F)(F)F` gave Menin MLL FP TR 16% and Menin-MLL FL inh 2.
N#CC(C#N)=C1C=C2C=C(N3CCCCCC3)CCC2CC1 (stereo not given) was read as PTAP TSG101 blk inconclusive, RGS4 inhibitor 3%, MLL CXXC-DNA inh inconclusive, ERG-DNA inh inconclusive, Menin MLL FP TR inconclusive, Menin-MLL FL inh inconclusive, MLL CXXC FP-Fl 0.45µM*, MLL CXXC TxRed 71µM* and MLL CXXC TRF 217%.
`CCOc1ccc(C2OC34CCCCC3C(C#N)(C#N)C2(C#N)C(=N)O4)cc1OC` (stereo not given) gave PTAP TSG101 blk -27%, RGS4 inhibitor -22%, MLL CXXC-DNA inh 25µM*, ERG-DNA inh inconclusive, Menin-MLL FL inh inconclusive, MLL CXXC FP-Fl 18µM*, MLL CXXC TxRed 36µM* and MLL CXXC TRF 14%.
Screening CC[C@H](C)[C@H](N)C(=O)N[C@@H](CC(N)=O)C(=O)N1CCC[C@H]1C(=O)N[C@H](C(=O)N[C@@H](Cc1ccc(O)cc1)C(=O)N[C@@H](CCCN=C(N)N)C(=O)N[C@@H](CC(C)C)C(=O)N[C@@H](CCCN=C(N)N)C(=O)N[C@@H](Cc1ccc(O)cc1)C(N)=O)[C@@H](C)CC returned Menin MLL FP TR 5% and Menin-MLL FL inh 4.
For Nc1ccccc1SCc1ccccc1 the results were PTAP TSG101 blk -2%, RGS4 inhibitor -36%[56.9 µM], MLL CXXC-DNA inh 9%, ERG-DNA inh 3%, Menin MLL FP TR 30% and Menin-MLL FL inh 0.
`COc1cc(/C=N/NC(=O)C2COc3ccccc3O2)ccc1O` (stereo not given) gave PTAP TSG101 blk 0%, RGS4 inhibitor 11%, MLL CXXC-DNA inh -4%, ERG-DNA inh -5% and Menin-MLL FL inh -2.
COC(=O)c1c(C)[nH]c(C)c1-c1ccc(C)cc1 was read as PTAP TSG101 blk -3%, RGS4 inhibitor -12%, MLL CXXC-DNA inh inconclusive, ERG-DNA inh 7%, Menin MLL FP TR -1%, Menin-MLL FL inh 5, MLL CXXC FP-Fl 18µM*, MLL CXXC TxRed inconclusive and MLL CXXC TRF -8%.
Cc1[nH]n(-c2ccccc2)c(=O)c1N=Nc1cccc(C(=O)O)c1 was read as PTAP TSG101 blk -3%, RGS4 inhibitor 8%, MLL CXXC-DNA inh inconclusive, ERG-DNA inh -5%, Menin MLL FP TR inconclusive, Menin-MLL FL inh 4, MLL CXXC FP-Fl 14µM*, MLL CXXC TxRed inconclusive and MLL CXXC TRF 34%.
For O=C(O)c1ccc(COc2ccccc2C=C2C(=O)c3ccccc3C2=O)cc1 the results were PTAP TSG101 blk -5%, RGS4 inhibitor inconclusive, MLL CXXC-DNA inh 18µM*, ERG-DNA inh 0%, Menin MLL FP TR 27%, Menin-MLL FL inh 4, MLL CXXC FP-Fl 18µM*, MLL CXXC TxRed 56µM* and MLL CXXC TRF 77µM*.
For Nc1ncnc2c1nc(Sc1ccc(Cl)cc1)n2[C@H]1OC2COP(=O)(O)O[C@@H]2C1O (stereo not given in full) the results were RGS4 inhibitor -1%[56.9 µM].
`CC(C)OC(=O)CC(=O)c1sc2nc3c(cc2c1N)CN(C)CC3` gave PTAP TSG101 blk -20%, RGS4 inhibitor inconclusive, MLL CXXC-DNA inh 13µM*, ERG-DNA inh 5%, Menin MLL FP TR -15%, Menin-MLL FL inh inconclusive, MLL CXXC FP-Fl 45µM*, MLL CXXC TxRed inconclusive and MLL CXXC TRF inconclusive.
COc1cc(/C=C(\C#N)C(=O)Nc2ccc(C(=O)O)cc2)ccc1OC(=O)c1cccc(F)c1 was read as PTAP TSG101 blk -2%, RGS4 inhibitor inconclusive, MLL CXXC-DNA inh inconclusive, ERG-DNA inh 30%, Menin MLL FP TR 28%, Menin-MLL FL inh inconclusive, MLL CXXC FP-Fl 3%, MLL CXXC TxRed 37% and MLL CXXC TRF -48%.
Screening O=C(O)CCN1C(=O)/C(=C\c2cccc(OCC(=O)Nc3ccc(Cl)cc3)c2)SC1=S returned PTAP TSG101 blk -6%, RGS4 inhibitor 14%[11.4 µM], MLL CXXC-DNA inh inconclusive, ERG-DNA inh 6%, Menin-MLL FL inh 14, MLL CXXC FP-Fl inconclusive, MLL CXXC TxRed 142µM* and MLL CXXC TRF -61%.

High-throughput results: PubChem, National Center for Advancing Translational Sciences (NCATS)
